± gives the standard deviation of the averaged measurements. Whole data set: some 4,100 sequences, median “relative kcat/Km (krel) vs genomic leader AAAGAU” near 1.7, cut for the highest 2% near 6.5. This excerpt belongs to a sample that is enriched for the highest values.
Target: T1, E. coli RNase P holoenzyme (M1 P RNA + rnpA protein) (UniProt P0A7Y8)
T1 sequence: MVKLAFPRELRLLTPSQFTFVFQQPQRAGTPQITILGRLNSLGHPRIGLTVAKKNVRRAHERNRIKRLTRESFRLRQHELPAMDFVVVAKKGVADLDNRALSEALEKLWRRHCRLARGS
Test: relative kcat/Km (krel) vs genomic leader AAAGAU (relative (reference leader = 1)); higher = faster RNase P cleavage
Method: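 HTS-Kin: a pool of ptRNA-Met (21C construct) with all 4096 combinations of 5' leader nucleotides N(-6) to N(-1) was processed in vitro by E. coli RNase P (P RNA + rnpA/C5 protein) under multiple-turnover conditions at 37 C, pH 8, 17.5 mM MgCl2. Residual substrate was Illumina-sequenced at several fractions reacted, and relative kcat/Km (krel) was computed by internal competition kinetics, calibrated to the genomic leader (AAAGAU = 1). The listed hexamer is the varied N(-6)..N(-1) leader (DNA letters), and it sits between a fixed 5' stem-loop flank (GCAUGCACGAAAGUGCGUGCUAUGAA) and the mature tRNA-Met starting GGCUACGUAGCUCAGUUGG. Two technical replicates are averaged.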

[1] = fraction of substrate reacted: ~9-10% (9.79% repeat 1, 9.1% repeat 2)
[2] = fraction of substrate reacted: ~13-16% (15.68% repeat 1, 13.17% repeat 2)
[3] = fraction of substrate reacted: ~26-29% (28.66% repeat 1, 26.4% repeat 2)

| Sequence | relative kcat/Km [1] | relative kcat/Km [2] | relative kcat/Km [3] |
| --- | --- | --- | --- |
| AGCAAT | 2.43 ± 0.54 | 2.33 ± 0.049 | 3.3 ± 1.1 |
| ACCCAT | 2.43 ± 0.83 | 2.95 ± 0.91 | 5.63 ± 2.4 |
| ACATTT | 2.32 ± 1.2 | 2.97 ± 0.19 | 4.45 ± 1.8 |
| TCTTAT | 4.12 ± 1.9 | 5.44 ± 1.1 | 8.21 ± 3.5 |
| GGCAAC | 2.31 ± 1.6 | 2.29 ± 0.56 | 3.36 ± 0.68 |
| TACTAT | 4.15 ± 0.89 | 6.07 ± 1.3 | 9 ± 3.9 |
| TTCCAG | 2.51 ± 1.5 | 3.27 ± 0.64 | 5.49 ± 1.9 |
| CGTCAG | 0.776 ± 0.25 | 1.34 ± 0.28 | 3.11 ± 0.5 |
| GTCTCT | 4.15 ± 1.8 | 5.51 ± 0.37 | 7.16 ± 1.8 |
| GGCGTC | 2.13 ± 1.2 | 1.48 ± 0.093 | 1.36 ± 0.024 |
| TTCTCG | 2.16 ± 1.3 | 2.86 ± 0.45 | 4.91 ± 1.5 |
| TCCTAT | 4.03 ± 0.47 | 6.02 ± 0.85 | 9.38 ± 4.8 |
| GGCGAC | 2.53 ± 0.11 | 2.47 ± 1.2 | 4.08 ± 1.4 |
| TCGTCT | 3 ± 0.94 | 2.99 ± 1.4 | 4.35 ± 1.2 |
| TATTGT | 0.735 ± 0.4 | – | – |
| TTCCTT | 4.47 ± 1.3 | 5.24 ± 1.1 | 7.59 ± 3.1 |
| CTCTCG | 1.91 ± 1.5 | 1.68 ± 0.37 | 3.31 ± 0.37 |
| TCCCGA | 3.95 ± 1.4 | 4.81 ± 0.41 | 7.64 ± 2.3 |
| CTCTGC | 3.95 ± 0.21 | 5.74 ± 1.6 | 7.34 ± 3 |
| CGCGCA | 1.86 ± 0.068 | 2.64 ± 0.045 | 3.31 ± 0.91 |
| TACTTG | – | 0.792 ± 0.45 | 2.68 ± 1.1 |
| AACTAG | 3.36 ± 2.5 | 2.8 ± 0.61 | 3.95 ± 1.3 |
| CTCTAT | 4.59 ± 0.51 | 6.38 ± 1.7 | 9.17 ± 4 |
| TGCAAC | 1.87 ± 0.58 | 1.45 ± 0.22 | 2.22 ± 0.84 |
| TGCTTT | 2.25 ± 0.41 | 2.232 ± 0.0079 | 3.45 ± 1.3 |

| Sequence | relative kcat/Km [1] | relative kcat/Km [2] | relative kcat/Km [3] |
| --- | --- | --- | --- |
| GCCAAT | 3.15 ± 0.068 | 2.75 ± 1.7 | 4.52 ± 2.3 |
| GCGTCC | 1.32 ± 0.099 | 1.73 ± 0.52 | 2.64 ± 0.41 |
| GACCAC | 2.53 ± 1.4 | 3.51 ± 0.65 | 5.22 ± 1.2 |
| CTCTCA | 3.31 ± 1.3 | 4.49 ± 0.63 | 5.72 ± 1.9 |
| CCCTTT | 2.73 ± 0.52 | 3.73 ± 1.1 | 5.02 ± 2 |
| TGGGAA | – | 1.31 ± 0.98 | 1.24 ± 0.69 |
| ATCAAC | 3.56 ± 1.5 | 4.05 ± 0.78 | 5.86 ± 1.6 |
| CACTAA | 4.69 ± 2 | 6.03 ± 0.39 | 7.49 ± 2.5 |
| TGCTGA | 1.907 ± 0.0028 | 1.69 ± 0.5 | 2.71 ± 1 |
| TCAGCT | 1.54 ± 0.23 | 0.491 ± 0.47 | 1.24 ± 0.075 |
| CCTCTG | – | – | 1.47 ± 0.38 |
| AAGATG | – | – | 0.939 ± 0.44 |
| GGATTA | 1.24 ± 0.14 | 0.993 ± 0.47 | 1.52 ± 0.41 |
| ACACGG | – | 0.487 ± 0.4 | – |
| TTCTAC | 5.32 ± 1.5 | 7.7 ± 1.3 | 10.6 ± 4.4 |
| TTATGC | 3.22 ± 0.63 | 4.29 ± 0.74 | 6.16 ± 2.8 |
| TACGCC | 3.64 ± 0.043 | 5.35 ± 1.7 | 7.66 ± 3.3 |
| CGCTGG | 0.49 ± 0.25 | – | – |
| AGTGTT | 0.435 ± 0.024 | – | 1.34 ± 0.99 |
| CGTTAC | 3.84 ± 0.72 | 5.28 ± 1.9 | 7.82 ± 2.9 |
| GTCCCT | 2.62 ± 0.56 | 3.61 ± 0.74 | 5.58 ± 2.5 |
| TCCCGT | – | – | 1.86 ± 0.041 |
| GCCTCC | 2.78 ± 1.2 | 3.32 ± 0.14 | 5.33 ± 1.8 |
| ATAACT | 1.28 ± 0.37 | 1.21 ± 0.2 | 1.79 ± 0.75 |
| GCGAAA | 2.4 ± 0.62 | 1.36 ± 0.072 | 2.16 ± 0.076 |

— the supplement of paper PMC9433436
